The values that follow come from PubChem BioAssay AID1813 (Broad Institute, 2009).

Among all 300,000 compounds or so, about 2,500 (0.83%) were called active. What follows is part of a selection rich in actives, with near analogues and random picks from the rest. Unmarked numbers belong to inactive results. Cut-off read from the data, not from the text of the source: active = inhibition above about 60%; inconclusive = no clear call, values can overlap the other calls; inactive = below that.

This assay can be described thus: 5' untranslated region of α-synuclein, MLPCN primary screen (AID 1813).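 Note: H4 neuroglioblastoma cells stably carrying SNCA 5'UTR luciferase fusion; 0% = DMSO wells and 100% = positive control.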 Particulars: alpha-synuclein 5'UTR reporter, inhibitor activity; active compounds read high; tested at 7.5 µM.
`COc1ccc(-n2nnnc2SCc2nc(N)nc(N3CCOCC3)n2)cc1`: the inhibition was 13.4%.
Under `CCNS(=O)(=O)c1ccc(NC(=O)c2cncc(Br)c2)cc1` stands 8.56%; under `COc1ccccc1N1CCN(C(=O)c2cc(=O)c3cc(C)cc(C)c3o2)CC1`, 78.3% (active).
With `OCCC1CN(Cc2ccc3nsnc3c2)CCN1C1CCCCC1` (stereo unspecified) the figure was -4.85%; with `Cc1nc2c(c(C)nn2-c2ccccc2)c(C)c1C`, -0.524%.
Under `CCOC(=O)N1CCN(S(=O)(=O)c2ccc(Br)cc2)CC1` stands -14.3%.
For the molecule `CC(N)C12CC3CC(CC(O)(C3)C1)C2` (stereo unspecified), the inhibition was 11.6%.
Under `CSc1nnc2ccc(-c3ccc(C)cc3)nn12` stands 16.4%; under `CCC(=O)Nc1nc2ccccc2n1Cc1ccccc1C`, 65.5% (active); under `COc1ccc(CC(=O)NC(C)CCc2ccccc2)cc1` (stereo unspecified), 1.27%.
Take `CCCCn1c(CCCNC(=O)CC)nc2ccccc21`: the inhibition is -5.46%.
Take `FC(F)(F)c1cnc(Oc2ccccc2-c2nnc(-c3ccc(Cl)cc3)o2)c(Cl)c1`: the inhibition is -1.16%.
Under `Cc1cc(C(=O)Cn2cnc3cc([N+](=O)[O-])ccc3c2=O)c(C)n1CC1CCCO1` (stereo unspecified) stands -21.1%; under `C=CCn1c(C)cc(C2=NNC(=NCC)SC2)c1C`, 105% (active); under `CC(=O)Nc1nonc1-c1nc2ccccc2n1Cc1ccccn1`, 19%.
With `Cc1ccc(/C=C2\SC(=S)N(CCC(=O)Nc3ccc(O)cc3)C2=O)cc1` the figure was 0.184%.
Consider `CCn1nc(C)c(NC(=O)/C=C/c2ccc(OC)c(COc3ccc(Br)cc3)c2)c1C`, for which the inhibition is 61.8% (active).
With `CCOC(=O)c1ccc(NC(=O)c2c(N)n(C)c(=O)[nH]c2=O)cc1` the figure was -15.4%; with `COc1ccc2[nH]c3nc(SCC(=O)NC4CC4)nnc3c2c1`, -39.5%; with `COc1ccc(CN(C)C(C)C(=O)NC2CCCc3ccccc32)cc1` (stereo unspecified), 8.59%.
Under `CN(CC(=O)Nc1c(Cl)cccc1Cl)C(=O)c1ccncc1` stands 8.69%; under `COc1ccc(NC(=O)/C(Cl)=C(/Cl)S(=O)Cc2ccc(C)cc2)cn1` (stereo unspecified), 106% (active).
With `CC1(C(=O)N/N=C/c2cc3c(cc2Br)OCO3)CC1(Br)Br` (stereo unspecified) the figure was 4.98%.
With `Cc1cccc(OCC(=O)NCCCNC(=O)c2ccccn2)c1`, the inhibition was 8.27%.
On to `COC(=O)c1cc(=O)n(-c2c(Cl)cc(C(F)(F)F)cc2Cl)[nH]1`, for which the inhibition is 29.3%.
With `COc1ccc(Cl)cc1-n1c(=S)sc2c(=O)n(-c3ccc(F)cc3)c(SCC(=O)O)nc21` the figure was 14.1%.
Regarding `COc1ccc(/C=C2\SC(=S)N(CCC(=O)Nc3cccc(C(=O)O)c3)C2=O)cc1OC`, the inhibition was 6.81%.
Under `CCOC(=O)CSC1=C(C#N)C(c2ccco2)C(C(=O)OCc2ccccc2)=C(C)N1` (stereo unspecified) stands 10.5%; under `Cc1ccc(OCC(=O)Nc2ccccc2Sc2ccc(Cl)cc2)c([N+](=O)[O-])n1`, 4.28%; under `CCc1nc2ccccc2c(C(=O)OC2CCCCC2=O)c1C` (stereo unspecified), 8.85%.
For the molecule `Oc1ccc(Br)cc1/C=N/Nc1ccccn1`, the inhibition was 66.4% (active).
Under `C=CCn1c(C)cc(C(=O)CN2C(=O)c3ccccc3C2=O)c1C` stands 47.1%.
Under `CCc1ccc(OCC2c3cc(OC)c(OC)cc3CCN2C(C)=O)cc1` (stereo unspecified) stands 0.678%.
With `CN(C(=O)c1cc2c(=O)n3ccccc3nc2s1)C1CCCCC1` the figure was -42.4%.
Consider `CC(C)(C)c1ccc(Oc2ccc(N)cc2)cc1`, for which the inhibition was 112% (active).
With `Brc1ccc2c(c1)[C@H]1OCC[C@H]1[C@@H](c1cccs1)N2`, the inhibition is 72.2% (active).
Under `N#C/C(=C\c1cccnc1)C(=O)Nc1ccc(SC(F)F)cc1` stands 1.4%; under `CN(C)c1ccc(C(CNC(=O)c2ccc(F)cc2)c2c[nH]c3ccccc23)cc1` (stereo unspecified), 4.86%; under `Cc1c(Cl)c([N+](=O)[O-])nn1Cc1ccc(C(=O)N/N=C\c2cc(Cl)ccc2O)o1`, 81.2% (active).
Under `COc1ccc(N2CCN(C(=O)[C@@H](NC(=O)c3cc(OC)cc(OC)c3)C(C)C)CC2)cc1` stands 5.14%; under `COc1ccc(CN2[C@@H](CC(=O)O)c3cc(F)ccc3S2(=O)=O)cc1`, -3.17%; under `CC(C)(C)C(=O)Nc1ccc(-c2cn3cccnc3n2)cc1`, -130%.
With `CC(=O)NNC(=O)c1csc(Cc2c(Cl)sc3ccc(Cl)cc23)n1` the figure was 67.1% (active).
Consider `S=c1[nH]c(-c2cccs2)cn1-c1ccccc1`, for which the inhibition was -60.3%.
With `CC(=NCc1ccco1)c1c(C(F)(F)F)[nH]n(-c2nc3ccccc3s2)c1=O` the figure was -117%; with `O=C(N/N=C/c1ccoc1)c1ccc(Cl)cc1Cl`, -0.701%; with `Cc1ccc2nc(-c3ccc(Br)cc3)cn2c1`, 63.2% (active).
Under `COc1ccc(N2CCN(C(=O)CNC(=O)c3ccc(Br)o3)CC2)cc1` stands 0.266%; under `COc1ccc(/C=C/C(=O)Nc2cccnc2)cc1OC`, -72.4%.
Under `O=C(/C=C/c1cccc([N+](=O)[O-])c1)N1CCN(Cc2ccccc2)CC1` stands -15.7%; under `CC(Oc1ccccc1)C(=O)NN1Cc2ccccc2C1=N` (stereo unspecified), -12.4%.
Consider `CCOc1ccc(S(=O)(=O)N/N=C(\C)c2ccc(Cl)c(Cl)c2Cl)cc1`, for which the inhibition is 2.56%.
With `Cc1cc(Nc2cc(N3CCN(C)CC3)nc(Sc3ccc(NC(=O)C4CC4)cc3)n2)n[nH]1` the figure was -50.9%; with `CN(C)c1nc(N)nc(CSc2nnnn2-c2cccc3ccccc23)n1`, 68.9% (active); with `Cc1ccc(C(=O)NCCNC(=O)c2cnccn2)cc1`, -3.06%.
With `Cc1ccsc1C(=O)OCC(=O)c1cc(C)n(CC2CCCO2)c1C` (stereo unspecified) the figure was 79.6% (active).
Under `COc1ccc(C2CC(=O)Nc3cc(C)c(C)cc32)c(OC)c1OC` (stereo unspecified) stands 22.4%; under `CCOC(=O)c1sc(C)c2c1NC(C)(c1cccc3ccccc13)NC2=O` (stereo unspecified), 31.1%; under `C/C(=N\NC(=O)Cc1ccc(Br)cc1)c1cccnc1`, 30.5%.
In the case of `Cc1ccc(NC(=O)COc2ccc(/C=C3/NC(=O)NC3=O)cc2)cc1`, the inhibition was 1.96%.
`CC(C)(C)C(=O)Nc1ccc(C(=O)N/N=C/c2ccccc2OC(=O)c2ccc(Cl)cc2Cl)cc1`: the inhibition is 65.2% (active).

Usually inhibition stands for the change of the read-out against control, counted positive when it falls.
